Bim-Bcl-W: disrupts Bim peptide binding to human Bcl-W | Q92843 | bead-based flow cytometry | inhibition, % at 10 µM | 190,000 compounds, 0.02% hits | AID 952;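 further: higher means less fluorescent Bim peptide bound to Bcl-W beads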
Bfl-1 Bim block: disrupts Bim binding to human Bfl-1; inhibition, % at 10 µM; AID 1008; Bead-based flow cytometry, Bim-Bfl-1 binding inhibition; 190,000 compounds, 0.12% hits
Target sequence (Q16548 whole entry, looked up): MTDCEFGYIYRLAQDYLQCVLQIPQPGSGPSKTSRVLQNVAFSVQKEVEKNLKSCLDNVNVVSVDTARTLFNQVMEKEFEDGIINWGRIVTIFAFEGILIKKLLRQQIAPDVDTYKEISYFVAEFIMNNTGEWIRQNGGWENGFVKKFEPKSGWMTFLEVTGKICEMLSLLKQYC
Bim-Bcl-XL: inhibitors of Bim-Bcl-XL interaction, human; Q07817; Bim peptide-Bcl-XL binding, bead flow cytometry, fluorescence; inhibition, % at 10 µM; 190,000 compounds, 0.04% hits; AID 1007
Bcl-2 Bim block: disrupts Bim peptide binding to human Bcl-2 | P10415 | Bead-based flow cytometry, Bim peptide-Bcl-2 binding | inhibition, % at 10 µM | 190,000 compounds, 0.06% hits; in the data active means inhibition above about 40%
Target sequence (P10415 whole entry, looked up): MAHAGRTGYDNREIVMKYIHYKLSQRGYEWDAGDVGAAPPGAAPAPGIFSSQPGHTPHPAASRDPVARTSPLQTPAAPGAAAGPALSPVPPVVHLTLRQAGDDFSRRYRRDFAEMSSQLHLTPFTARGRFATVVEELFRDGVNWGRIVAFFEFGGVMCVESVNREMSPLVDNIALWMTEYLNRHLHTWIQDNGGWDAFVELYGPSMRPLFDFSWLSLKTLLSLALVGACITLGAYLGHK
Arbovirus inh: arbovirus infection inhibition; inhibition, % at 10 µM; AID 1251; 200,000 compounds, 0.37% hits; arbovirus infection cell-based antiviral screen; in the data active means inhibition above about 30%
Bim-Bcl-B: human Bim-Bcl-B interaction inhibition; 190,000 compounds, 0.073% hits; Q9HD36; AID 951; inhibition, % at 10 µM; bead-based flow cytometry, Bim peptide-Bcl-B binding
Large screens that a line does not name were inactive. The list is not random: actives were taken first. Their share in the collection is about 0.56%. Unless noted, no stated cut-off is given here; in the data, active means inhibition above about 40%.

Cc1nn(-c2ccccc2)c2nc(C(F)(F)F)[nH]c(=O)c12	Arbovirus inh 37
Cc1nc(CS(=O)c2ccc(Cl)cc2)cc(NCc2ccc(Cl)cc2Cl)n1 (configuration not stated)	Arbovirus inh 85
O=C(NNS(=O)(=O)c1ccccc1F)c1sccc1-n1cccc1	none
CS(=O)(=O)c1ccc(Cl)c(NC(=O)CCl)c1	none
Cc1nc2ncccn2c1-c1csc(Nc2ccc(O)cc2)n1	Bim-Bcl-XL 62
COc1ccc(-c2[nH]ncc2CN(CCO)Cc2cccs2)c(F)c1	none
O=c1oc(-c2cccs2)nc2sc3c(c12)CCCCC3	none (no result: Bim-Bcl-W, Bfl-1 Bim block, Bim-Bcl-XL, Bcl-2 Bim block, Bim-Bcl-B)
Cc1ccc2nc(NC(=O)C3CCN(S(=O)(=O)c4cnc[nH]4)CC3)sc2c1	Arbovirus inh 31
O=C(CSc1ncnc2c1sc1ccccc12)Nc1ccc(Br)cc1	none
CC(C)C(NC(=O)OCc1ccccc1)C(=O)NC1CCCCC1 (configuration not stated)	none
COCCN=c1scc(-c2cccs2)n1/N=C/c1ccc(O)c(O)c1O	Bfl-1 Bim block 40
O=C(/C=C/c1ccc(-c2ccc(F)cc2)o1)N1CCCC1	none
Fc1ccccc1N1CCN(Cc2nc(-c3ccc(Cl)cc3Cl)no2)CC1	Arbovirus inh 31
CCOc1cc(NC(=S)NC)c(OCC)cc1NC(=O)c1ccc(OC)cc1	Bim-Bcl-W 49, Bfl-1 Bim block 45, Bcl-2 Bim block 53, Bim-Bcl-B 41
CC(C)S(=O)(=O)c1nsc2nc(=O)c(/C=C3\C=Nc4ccccc43)c(N)n12	Arbovirus inh 37
COc1ccc(-c2csc(NC(=O)c3cccs3)c2C(=O)O)cc1OC	none
C(=N\Nc1nc2ccccc2[nH]1)/c1ccncc1	none
CSCCC(NC(=O)/C(=C\c1ccc(Cl)cc1)NC(=O)c1ccccc1)C(=O)O (configuration not stated)	none
CC(=O)Nc1ccnc(-c2cccnc2)n1	none
CC1=Nc2ccc(C)cc2/C1=C/c1c(N)n2c(S(=O)(=O)C(C)C)nsc2nc1=O	Arbovirus inh 45
c1csc(-c2csc3ncnc(NCCCN4CCOCC4)c23)c1	none
CCOc1ccc2nc(NC(=O)Nc3ccccc3)sc2c1	none
CC(C)(C)c1ccc(C(=O)Nc2sc3c(c2C(=O)O)CCC3)cc1	Arbovirus inh 31.9
CCOC(=O)c1cnc2c(-c3ccc(F)cc3)cnn2c1C(F)(F)F	Arbovirus inh 62
O=C(Nc1cccc(Cl)c1)Nc1ccnc(-c2cccnc2)n1	Arbovirus inh 34
COc1cc(/C=N/Nc2nn3cnnc3c3ccccc23)ccc1O	Bim-Bcl-XL 42
CCOC(=O)c1c2c3c(c(Cl)ccc3[nH]c1=O)C(=O)c1ccccc1-2	Bim-Bcl-XL 51
COC(=O)c1c(N(S(C)(=O)=O)S(C)(=O)=O)sc2c1CCN(c1ncc(C(F)(F)F)cc1Cl)C2	Arbovirus inh 48.1
COc1cc(C2N=C(c3ccccc3)NO2)cc(Br)c1O (configuration not stated)	Arbovirus inh 35
Cc1ccc2cc(C3CC(c4ccco4)=NN3S(=O)(=O)c3ccccc3)c(Cl)nc2c1 (configuration not stated)	Arbovirus inh 37.3
CCN=c1scc(C)n1/N=C/c1cc(Br)c(O)c(Br)c1	Arbovirus inh 31
COc1cccc(C2=CC(c3ccc(C)cc3)n3ncnc3N2)c1 (configuration not stated)	Arbovirus inh 66
Cc1ccc(C(=O)Nc2scc(-c3ccccc3)c2C(=O)O)o1	Arbovirus inh 62
Clc1nc2ccccc2cc1/C=N/Nc1nc2ccccc2[nH]1	Bim-Bcl-W 58, Bfl-1 Bim block 69, Bim-Bcl-XL 58, Bcl-2 Bim block 93, Bim-Bcl-B 94
O=C(O)C1CCCCC1C(=O)Nc1nc(-c2ccc(Cl)s2)cs1 (configuration not stated)	Arbovirus inh 38
CCC1=NN2C(=N)/C(=C\c3cccn3-c3ccc(Br)cc3)C(=O)N=C2S1	none
CCc1cc2c(=O)c(-c3cscn3)coc2c(CN(C)C)c1O	Arbovirus inh 38
Cc1cc(/C=C2/C(=N)N3C(c4ccccc4)=CSC3=NC2=O)c(C)n1-c1ccccc1	none
C=CCn1c(C)cc(-c2csc(N)n2)c1C	none
O=C(CSc1ncn[nH]1)Nc1nc(-c2ccccc2)ns1	Arbovirus inh 41
Cc1nc(CSc2ccc(Cl)cc2)cc(NCc2ccccc2)n1	none
Cc1cc(C)nc(NC(=NCCc2c[nH]c3ccccc23)NC(=O)Nc2cccc([N+](=O)[O-])c2)n1	none
COc1ccc(-c2noc(-c3ccccc3-c3ccccc3)n2)cc1OC	Arbovirus inh 31
O=C(NCc1ccc(F)cc1)c1c2c(nc3ccccc13)CCN(Cc1ccccc1)C2	none
CC1=NN(c2nc(-c3ccc(Cl)cc3)cs2)C(=O)C1	Arbovirus inh 42
CC(=O)NCCc1nc2cc(NC(=O)c3cccs3)ccc2n1C	none
CCC(=O)Nc1ccc(N2CCOCC2)c(S(=O)(=O)Nc2ccc(OC)cc2)c1	none
CCCCNC(=O)c1ccc2nc(-c3ccco3)c(-c3ccco3)nc2c1	none
CC(C)CC(=O)OCc1cn(-c2ccccc2)nn1	Bfl-1 Bim block 58.0, Bcl-2 Bim block 83.0, Bim-Bcl-B 80.0
CCn1c2ccc(C)cc2c2nnc(NN)nc21	none
FC(F)(F)c1nc(=S)c2ccccc2[nH]1	none
COc1ccc(CNC(=S)Nc2ccc(OC)cc2)cc1	none
COc1ccc2[nH]c3c(NCCC4=CCCCC4)ncnc3c2c1	none
N#Cc1c2n(c3c(=S)nc[nH]c13)CCCCC2	Arbovirus inh 31
Cc1ccc(-c2c3c([nH]c(=S)c2C#N)CCCC3)o1	Bfl-1 Bim block 41
Cc1nc2ccc(NC(=O)c3cc([N+](=O)[O-])cc([N+](=O)[O-])c3Cl)cc2s1	Bfl-1 Bim block 52
Cc1ccc(C(OCCN(C)C)c2cccc(C(F)(F)F)c2)cc1 (configuration not stated)	none
COc1ccc(-c2nc(NC(=O)c3ccc(OCC(=O)N4CCOCC4)c(OC)c3)sc2C)cc1	Arbovirus inh 44.7
CCOC(=O)C1CCN(CCC(=O)Nc2ccc(F)cc2)CC1	none
Cc1nc2c(C(=O)NCCc3ccccc3)c[nH]n2c(=O)c1Cl	none
CC(OC(=O)c1cc2c(ccc3ccccc32)oc1=O)c1nc2ccccc2s1 (configuration not stated)	none
CCOc1ccc2nc(NC(=O)C3CCN(S(=O)(=O)c4cnc[nH]4)CC3)sc2c1	Arbovirus inh 30
Cc1ccc(C(=O)N/C(=C\c2cccs2)C(=O)NCc2cccnc2)cc1	Arbovirus inh 30
COc1cccc(/C=N/Nc2nn3cnnc3c3ccccc23)c1	none
Cc1csc(NC(=O)c2ccc(C)c(S(=O)(=O)N3CCCCC3)c2)n1	Arbovirus inh 31.0
O=C(Nc1nc2c(s1)CCCC2)c1ccc(Br)s1	Arbovirus inh 38
O=C(Nc1nc(-c2ccc(Cl)s2)cs1)c1cccs1	none
